TTR transcr act – activators of transthyretin transcription; SH-SY5Y TTR promoter Gaussia luciferase, luminescence; 100% = recombinant luciferase protein wells; activation, % at 16.7 µM; actives 1.3% (n = 92,000); AID 1117267;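 active = activation above the mean of all tested compounds plus 3 SD, cut at about 9.5% in these data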;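 also: cells exposed to compounds for one day before reading; 0% = median of all test compound wells on the plate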
HuH7 TTR inh – counter-screen for TTR activators: TTR transcription inhibitors in HuH7 cells. inhibition, % at 16.7 µM. actives 4% (n = 1,100). shares compounds with TTR transcr act. HuH7 TTR promoter-Gaussia luciferase reporter, luminescence;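 active = average inhibition above the solvent-only control wells' mean plus 3 SD, cut at about 15% in these data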;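 also: 0% = cells with DMSO only and 100% = cells with inhibitor control FD; inhibitors lower well luminescence so higher value means more inhibition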
TTR up confirm – confirmation of human transthyretin transcription activators. shares compounds with TTR transcr act. SHSY5Y TTR promoter Gaussia luciferase, luminescence; 100% = purified Lucia enzyme wells, no cells. activation, % at 16.7 µM. 1,100 tested, under 10 active;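 active = mean activation above a set limit taken from the earlier primary screen, cut at about 11% in these data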;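 also: 0% = DMSO-treated cells and 100% = recombinant Lucia luciferase without cells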
An asterisk follows results filed as active. Shown is part of a subset that was picked to be rich in hits.

SMILES | TTR transcr act | others
Cc1cc(C)c(C#N)c(SCc2ccc([N+](=O)[O-])cc2)n1 | 9
COc1cccc(Sc2cc(N3CCOCC3)nc(-c3ccccc3)n2)c1 | -2
COC(=O)Cn1cc(C(=O)OC)c2ccccc21 | -1
C=CCN1C(=O)[C@@H](CC(=O)NCc2ccc(C)o2)[C@]2(C(=O)OC)CCCCC=C12 | -1
COc1ccc(CN2C(=O)c3cccnc3C2=O)cc1S(=O)(=O)NCc1ccc(C)cc1 | -2
CC(C)N1CCCCC(NC(=O)c2ccc(Br)cc2)C1=O (configuration not stated) | 2
OCC1OC(n2nnc3ccccc32)C(O)C(O)C1O (configuration not stated) | 0
C[C@H]1[C@@H](N(C)Cc2cccs2)CC[C@@]23CCCN2C(=O)CCC[C@@H]13 | -2
COC(=O)CSc1ccccc1C(=O)OC | 19* | HuH7 TTR inh=-13;TTR up confirm=1
C[C@@H]1Cc2cc(O)cc(O)c2C(=O)O1 | 0
CCOC(=O)CCSc1nc(C)c2cc(C)c(C)cc2n1 | 15* | HuH7 TTR inh=-5;TTR up confirm=-2
CC12CCC(C(=O)N/N=C/c3ccc(O)cc3O)(OC1=O)C2(C)C (configuration not stated) | 0
O=C(Nc1ccc2c(c1)OCO2)c1ccc(Br)o1 | -2
O=C(CSc1nnc(CNC(=O)c2cccc(C(F)(F)F)c2)o1)NCc1ccco1 | 4
COC(=O)C[C@@H]1CC[C@H]2[C@H](COc3ccc(NC(=O)c4cccc(C(F)(F)F)c4)cc3C(=O)N2C)O1 | 2
O=C(OCc1cn(Cc2ccccc2C(F)(F)F)nn1)N1CCOCC1 | 3
CCc1ccc(NC(=O)C2C3CCC(O3)C2C(=O)O)cc1 (configuration not stated) | -1
CCOC(=O)[C@]12CCCC=C1N(CCCOC)C(=O)[C@@H]2CC(=O)NCCCCc1ccccc1 | -1
O=C(Nc1ccccc1)c1cc2n(n1)C(C(F)(F)F)CC(C1CC1)N2 (configuration not stated) | 14* | HuH7 TTR inh=-15;TTR up confirm=1
COc1ccc(CNC(=O)CN(Cc2ccc(Cl)cc2)S(=O)(=O)c2ccccc2)cc1 | 1
CCCc1cc(=O)[nH]c(SCC(=O)NC2CCCCC2)n1 | 0
O=C(Nc1ccccc1)OC[C@@H]1CSCCS(=O)(=O)N1 | 3
CCC(C)NCCCCOc1cc(C)cc(C(C)C)c1 (configuration not stated) | -2
CC(C)(C)OC(=O)N1CCC(N[C@@H](Cc2ccccc2)C(=O)NCC(c2ccccc2)c2ccccc2)(C(=O)NC2CCCCC2)CC1 | 2
COC(=O)[C@H](C)NC(=O)[C@H](CC(C)C)NC(=O)OC(C)(C)C | -2
SMILES | TTR transcr act | others
COc1ccc(/C=N/NC(=O)c2cc(C34CC5CC(CC(C5)C3)C4)[nH]n2)cc1OC | 5
CCn1c(=O)cc(OCC(=O)NCC2CCCO2)c2ccccc21 (configuration not stated) | -2
CCC1(C)Cc2ccccc2C(=S)N1 (configuration not stated) | 9.7* | HuH7 TTR inh=-5;TTR up confirm=0
C=CCCC(=O)N[C@H]1CC[C@@]23CCCN2C(=O)CCC[C@H]3[C@H]1CCC | 1
CSc1ccc(CNCC(O)c2ccccc2)cc1 (configuration not stated) | 4
CC(C)Oc1ccc(-c2csc(N3CCC(C(N)=O)CC3)n2)cc1 | -2
COc1ccc(S(=O)(=O)N2CCCC2C(=O)NCc2ccccc2Cl)cc1 (configuration not stated) | -2
C1=CC2CCC1ON2c1ccccc1 (configuration not stated) | 17* | HuH7 TTR inh=-4;TTR up confirm=0
O=C(Nc1cccc([N+](=O)[O-])c1)C1COc2ccccc2O1 (configuration not stated) | 1
Cc1cc(C)n(CC2CC(=O)N(c3ccc(Cl)c(Cl)c3)C2=O)n1 (configuration not stated) | 12* | HuH7 TTR inh=-11;TTR up confirm=0
CC(C)(C)OC(=O)N1CCC(N[C@@H](Cc2c[nH]c3ccccc23)C(=O)NCCc2c[nH]c3ccccc23)(C(=O)NC2CCCCC2)CC1 | -2
CCn1c2ccccc2c2cc(CN3CCN(S(=O)(=O)CC)CC3)ccc21 | 19* | HuH7 TTR inh=-9;TTR up confirm=1
Cc1ccc(-c2c(NC(=O)c3cccc(C)c3)nc3ncccn23)cc1 | 2
CN(C)C(=O)c1ccc(OCC(F)(F)F)nc1 | 13* | HuH7 TTR inh=-9;TTR up confirm=-1
COc1ccc(Nc2nc(C)nc3c2nnn3Cc2ccccc2Cl)c(OC)c1 | 0
CC(=O)Nc1cccc(-c2ccnc3c2CC(C(=O)Nc2cccnc2)O3)c1 (configuration not stated) | 5
O=C(NCCCc1ccccc1)[C@H](Cc1ccccc1)NC1(C(=O)NCCc2c[nH]c3ccccc23)CCOCC1 | 1
Nc1cc([N+](=O)[O-])ccc1N1C(=O)CCCC1=O | 1

Screening results: PubChem, The Scripps Research Institute Molecular Screening Center
